TRPV1 PAM: potentiators of human vanilloid receptor 1 (TRPV1); Q8NER1; TRPV1-expressing cells, Fluo-8 calcium influx, capsaicin EC20 potentiation; potentiation, % at 8.33 µM; actives 0.02% (n = 320,000); AID 540277; in the data active means potentiation above about 80%; inconclusive means between about 30% and that limit; further: 0% is about no effect
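Fluo-8 calcium influx in TRPV1-expressing cells, kinetic read (ex 480/em 520 nm). Compound added and read 3 min for agonist activity, followed by capsaicin at EC20 final and 2 min further read for enhancement.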
TRPV1 ag: agonists of human vanilloid receptor 1 (TRPV1). Q8NER1. TRPV1-expressing cells, Fluo-8 calcium influx, agonist mode. activation, % at 8.33 µM. actives 0.19% (n = 320,000); in the data active means activation above about 80%; inconclusive means between about 30% and that limit; further: 0% is about no effect
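Fluo-8 calcium influx in TRPV1-expressing cells, kinetic read (ex 480/em 520 nm). Compound added and read 3 min for agonist activity, followed by capsaicin at EC20 final and 2 min further read for enhancement.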
hERG WT inh: inhibitors of human wildtype KCNH2 potassium channel; Q12809; activity change, % at 1.84 µM; actives 0.37% (n = 340,000); U2OS, BacMam KCNH2, thallium flux FluxOr; hits give low values;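 active means maximum activity change below -70%; inconclusive means maximum activity change between -70% and -50%; inactive means maximum activity change above -50%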; further: on the % scale 0 is the no-effect control and ±100 the full control effect
Target sequence (Q12809 whole entry, looked up): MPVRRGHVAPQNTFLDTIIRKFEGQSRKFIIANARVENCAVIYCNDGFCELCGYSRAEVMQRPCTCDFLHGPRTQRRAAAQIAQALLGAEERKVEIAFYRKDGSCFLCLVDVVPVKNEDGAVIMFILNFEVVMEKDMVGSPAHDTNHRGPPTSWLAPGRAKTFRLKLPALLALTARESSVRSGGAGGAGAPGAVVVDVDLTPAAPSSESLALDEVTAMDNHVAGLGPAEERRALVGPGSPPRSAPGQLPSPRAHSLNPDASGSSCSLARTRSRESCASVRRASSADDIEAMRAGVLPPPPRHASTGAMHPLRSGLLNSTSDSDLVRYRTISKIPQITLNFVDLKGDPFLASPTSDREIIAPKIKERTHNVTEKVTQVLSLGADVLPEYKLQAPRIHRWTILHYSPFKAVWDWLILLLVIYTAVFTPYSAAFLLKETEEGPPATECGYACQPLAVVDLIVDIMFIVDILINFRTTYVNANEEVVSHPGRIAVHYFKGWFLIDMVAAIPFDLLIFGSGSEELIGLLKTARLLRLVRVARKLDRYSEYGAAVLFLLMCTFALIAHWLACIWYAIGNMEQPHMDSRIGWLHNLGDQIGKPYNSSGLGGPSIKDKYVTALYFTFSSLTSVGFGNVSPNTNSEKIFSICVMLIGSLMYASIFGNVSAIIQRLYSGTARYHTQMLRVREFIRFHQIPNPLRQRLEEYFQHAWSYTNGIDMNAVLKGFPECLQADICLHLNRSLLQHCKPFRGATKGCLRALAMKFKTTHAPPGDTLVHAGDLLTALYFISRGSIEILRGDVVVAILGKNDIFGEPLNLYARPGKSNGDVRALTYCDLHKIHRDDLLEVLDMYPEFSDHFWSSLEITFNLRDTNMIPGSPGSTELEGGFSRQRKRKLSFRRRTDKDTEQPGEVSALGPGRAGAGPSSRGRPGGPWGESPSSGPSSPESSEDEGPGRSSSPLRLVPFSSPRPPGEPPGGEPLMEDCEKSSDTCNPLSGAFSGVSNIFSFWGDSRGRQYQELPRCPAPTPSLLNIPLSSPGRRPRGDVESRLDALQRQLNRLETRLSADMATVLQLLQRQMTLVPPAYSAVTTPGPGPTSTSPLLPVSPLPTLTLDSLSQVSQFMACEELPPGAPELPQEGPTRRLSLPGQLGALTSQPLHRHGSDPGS
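U2OS cells transduced with wild-type KCNH2 virus are loaded with FluxOr dye for 45 min, and thallium flux is measured in kinetic reads before and after stimulation buffer. Rate constants are normalized to DMSO controls.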
KCNH2 3.1 block: blocks the human KCNH2 3.1 channel isoform. U2OS KCNH2 3.1, thallium flux FluxOr; hits give low values. activity change, % (tested at about 1.8 µM). actives 0.95% (n = 340,000);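 active means maximum activity change below -70%; inconclusive means maximum activity change from -70% to -50%; inactive means maximum activity change above -50%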;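 further: thallium influx rate constant from kinetic fluorescence after stimulation buffer; on the % scale 0 is the no-effect control and ±100 the full control effect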
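We transduce U2OS cells with the mutant 3.1 virus, culture them overnight, load FluxOr with Red40 quencher for 45 min, then add stimulation buffer and read kinetically for 2 min to derive a normalized rate constant.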
* = called active by the depositor; ? = inconclusive; . = no result shown. Shown are actives, neighbours in structure and some others; about 1.2% of the full set was active somewhere.

SMILES | TRPV1 PAM | TRPV1 ag | hERG WT inh | KCNH2 3.1 block
COc1ccc(N2C(=S)NC3N2C(=S)NC3(C)c2ccccc2)cc1 (stereo unspecified) | 9 | -1 | -7 | 1
CN(C)CCN(C(=O)/C=C/c1cccs1)c1nc2ccc(F)cc2s1 | -6 | -2 | -8 | ?
COc1ccc(-c2[nH]ncc2CN2CCN(c3ccc(F)cc3)CC2)cc1 | -9 | -2 | -6 | -41
C[C@H](CO)N1C[C@H](C)[C@@H](CN(C)S(=O)(=O)c2ccccc2)Oc2c(NC(=O)NC3CCCCC3)cccc2C1=O | . | . | -10 | -166*
COc1cccc(CNC(=O)CN(C)S(=O)(=O)c2cccc3cccnc23)c1 | -7 | 0 | 7 | -5
C=C1CCN([C@@H](Cc2ccccc2)C(=O)NCCC(C)C)S(=O)(=O)c2ccccc21 | . | . | 8 | 0
O=C(/C=C/c1cccs1)c1ccc(NC(=O)c2ccccc2F)cc1 | 18 | 10 | -4 | -9
COc1ccc(NC(=S)N2CCC(NC(=O)C3CCCCC3)CC2)cc1 | 14 | 0 | -1 | 8
CCOC(=O)c1cc2c(ccn2C)n1Cc1ccccc1Cl | 4 | 11 | . | -89*
CCc1ccc(OCC(=O)Nc2ccncc2)cc1 | 1 | ? | -3 | -14
CCOC(=O)c1ccc(NC(=O)N2CCN(CCc3ccccc3)CC2)cc1 | -20 | ? | -18 | -2
CN=C1N[C@H](c2ccccc2)N(c2ccccc2)S1 | 10 | 2 | . | .
O=C1OC(O)c2cccc3cccc1c23 (stereo unspecified) | . | . | 5 | -71*
S=c1[nH]c(-c2ccc(Cl)cc2)cs1 | 11 | -4 | -7 | -3
CCO[C@H]1OC(C(=O)NC2CC2)=C[C@@H](c2csc3ccccc23)[C@@H]1CCCO | -5 | 0 | 7 | 2
Clc1cccc(CNCCCSc2ncccn2)c1Cl | 0 | 0 | -9 | -94*
Nc1nc2ccccc2n1/N=C/c1ccc(-c2ccccc2)o1 | -2 | 26 | 1 | -87*
CC(C)OCCCN1CC(=O)N2C(c3ccccc3)c3[nH]c4ccccc4c3C[C@H]2C1=O (stereo partly specified) | 3 | 3 | 25 | ?
CC(C)(C)c1ccc(S(=O)(=O)Nc2noc3ccccc23)cc1 | ? | -2 | -3 | 10
COc1ccc(NC(=O)c2nc[nH]c2C(=O)N2CCC(C)CC2)cc1 | -13 | 3 | . | .
COc1ccc(CN(C)CC(=O)Nc2ccc(SC(F)F)cc2)cc1OC | -20 | ? | -38 | -98*
CCOC(=O)c1ccccc1NC(=O)CSc1nnc(Cc2cccn2C)n1-c1ccc(F)cc1 | -5 | 7 | -87* | -11
C/C(=N/NC(=O)CN1CCN(Cc2ccccc2)CC1)c1ccc([N+](=O)[O-])cc1 | 8 | 0 | -11 | -79*
OCC1(CCOc2ccccc2)CCN(Cc2cn[nH]c2-c2ccc(F)cc2)CC1 | 0 | 0 | ? | -104*
CCN(CCNC(=O)c1ccc(C#N)cc1)c1cccc(C)c1 | -5 | 91* | 5 | -5
SMILES | TRPV1 PAM | TRPV1 ag | hERG WT inh | KCNH2 3.1 block
Nc1nc(CSC(=S)N2CCOCC2)nc(Nc2ccc(F)cc2)n1 | -7 | ? | -2 | -115*
O=C(CN1CCN(S(=O)(=O)c2ccc(Br)cc2)CC1)Nc1ccc(F)cc1F | -37 | 0 | 8 | -92*
O=C(CN1CCCC1)Nc1ccccc1Sc1ccc(Cl)cc1 | -14 | -12 | 10 | -90*
Cc1[nH]c2ccc(C(=O)O)cc2c1C | 4 | 3 | -2 | 0
O=C(Nc1ccc2c(c1)Cc1ccccc1-2)c1cc2ccccc2o1 | . | . | -3 | -29
O=C(C1=C[C@@H](c2ccc3c(c2)OCO3)C[C@@H](OCCCCO)O1)N1CCOCC1 | -9 | 16 | -5 | 15
CCC(=O)N(CCC(Cc1ccccc1)c1ccc2c(c1)OCO2)Cc1ccccc1F (stereo unspecified) | -10 | ? | 2 | -79*
Cc1cc(C)cc(C(=O)N(CCc2ccccc2)C2CC3CCC(C2)N3C)c1 (stereo unspecified) | -8 | 3 | -8 | -88*
COc1cccc(CN(C)C(=O)c2cccc(S(=O)(=O)N3CCN(c4ccc(F)cc4)CC3)c2)c1OC | 0 | 13 | 0 | -159*
COc1cc(C(=O)N(CCc2ccccc2)C2=CC3CCC(C2)N3C)cc(OC)c1OC (stereo unspecified) | 13 | 1 | 1 | 1
O=C1c2cccnc2C(Nc2ccc(Br)cc2)N1Cc1cccs1 (stereo unspecified) | -27 | 84* | 29 | 3
N#CC(C#N)=NNc1ccc(S(=O)(=O)N2CCCCC2)cc1 | -8 | 0 | 2 | 1

Screens deposited in PubChem BioAssay by National Center for Advancing Translational Sciences (NCATS).
